Assay results as given in PubChem BioAssay (EPA / NIEHS).
Inconclusive results are not listed. Calls of active or inactive are those of the source. Rule for the calls: active = hit-call score of the fitted dose curve at least 0.9, where 1 is the maximum; inconclusive = response in the unintended direction; inactive = score below 0.9.

Biological target: human Serotonin, 5-Hydroxytryptamine Receptor 3 (5HT3), HTR3A (gene 3359) (UniProt P46098)
Assay: NVS_LGIC_h5HT3: NovaScreen (NVS) Ligand-Gated Ion Channel Assay for human Serotonin, 5-Hydroxytryptamine Receptor 3 (5HT3) (AID 2283325)
In short: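 Radioligand displacement binding to human 5-HT3 from HEK293 membranes, read by filter-based scintillation counting after 1 h. Screen at 25 uM in duplicate; chemicals passing threshold were retested in concentration-response up to 50 uM.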

Chain of human Serotonin, 5-Hydroxytryptamine Receptor 3 (5HT3), HTR3A (gene 3359) (P46098 whole entry, looked up): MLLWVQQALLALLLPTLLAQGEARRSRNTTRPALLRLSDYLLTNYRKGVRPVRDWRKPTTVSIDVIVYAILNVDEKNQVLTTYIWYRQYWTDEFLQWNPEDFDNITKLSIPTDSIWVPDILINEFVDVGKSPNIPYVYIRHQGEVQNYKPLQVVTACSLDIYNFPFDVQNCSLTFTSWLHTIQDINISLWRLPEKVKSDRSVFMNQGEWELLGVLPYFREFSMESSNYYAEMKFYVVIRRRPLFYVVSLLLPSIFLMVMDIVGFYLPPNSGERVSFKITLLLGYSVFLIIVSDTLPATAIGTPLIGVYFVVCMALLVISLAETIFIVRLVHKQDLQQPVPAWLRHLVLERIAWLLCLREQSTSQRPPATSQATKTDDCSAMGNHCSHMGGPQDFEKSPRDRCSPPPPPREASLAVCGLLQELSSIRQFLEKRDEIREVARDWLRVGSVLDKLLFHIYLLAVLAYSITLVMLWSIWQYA

Structure (SMILES)	AC50	outcome
ClCCOCCCl	1.38 µM (active)	–
Brc1ccc(Oc2ccccc2)cc1	–	inactive
Nc1ccc(N=Nc2ccccc2)cc1	11.4 µM (active)	–

Biological target: rat Gamma-Aminobutyric Acid Type A Receptor, Non-Selective (GABAR-NonSelective), Gabra1 (gene 29705) (UniProt P62813)
Assay: NVS_LGIC_rGABAR_NonSelective: NovaScreen (NVS) Ligand-Gated Ion Channel Assay for rat Gamma-Aminobutyric Acid Type A Receptor, Non-Selective (GABAR-NonSelective) (AID 2283326)
In short: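 Radioligand displacement on rat whole-brain extract, 1 h, filter scintillation readout; signal loss fitted versus DMSO. Primary screen in duplicate at 25 uM; hits (e.g. ≥30% inhibition) retested in concentration-response up to 50 uM.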

Chain of rat Gamma-Aminobutyric Acid Type A Receptor, Non-Selective (GABAR-NonSelective), Gabra1 (gene 29705) (P62813 whole entry, looked up): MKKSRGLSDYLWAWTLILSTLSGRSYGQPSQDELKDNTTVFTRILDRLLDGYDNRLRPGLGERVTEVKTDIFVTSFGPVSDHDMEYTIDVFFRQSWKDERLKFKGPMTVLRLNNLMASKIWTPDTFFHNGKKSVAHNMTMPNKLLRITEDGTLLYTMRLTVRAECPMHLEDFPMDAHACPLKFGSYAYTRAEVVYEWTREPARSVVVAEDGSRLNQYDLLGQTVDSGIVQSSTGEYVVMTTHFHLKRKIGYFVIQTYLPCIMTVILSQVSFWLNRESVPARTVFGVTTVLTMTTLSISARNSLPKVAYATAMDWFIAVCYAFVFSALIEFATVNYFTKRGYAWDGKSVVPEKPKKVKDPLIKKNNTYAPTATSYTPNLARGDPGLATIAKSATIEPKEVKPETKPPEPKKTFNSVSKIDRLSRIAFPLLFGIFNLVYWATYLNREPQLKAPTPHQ

Structure (SMILES)	AC50	outcome
O=C(O)C1C2CCC(O2)C1C(=O)O (stereo unspecified)	2.14 µM (active)	–
CCC(C)c1ccc(O)cc1 (stereo unspecified)	–	inactive
Nc1ccc(N=Nc2ccccc2)cc1	–	inactive

Biological target: human Constitutive Androstane Receptor (CAR), NR1I3 (gene 9970) (UniProt Q14994)
Assay: NVS_NR_hCAR_Agonist: NovaScreen (NVS) Nuclear Receptor Binding Assay for human Constitutive Androstane Receptor Agonism (CAR) (AID 2283328)
In short: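 Cell-free TR-FRET binding readout with extracted human CAR protein, read 1 h after dosing. Gain of signal fitted against DMSO baseline. Single-concentration duplicates at 25 uM, then concentration-response up to 50 uM for actives.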

Chain of human Constitutive Androstane Receptor (CAR), NR1I3 (gene 9970) (Q14994 whole entry, looked up): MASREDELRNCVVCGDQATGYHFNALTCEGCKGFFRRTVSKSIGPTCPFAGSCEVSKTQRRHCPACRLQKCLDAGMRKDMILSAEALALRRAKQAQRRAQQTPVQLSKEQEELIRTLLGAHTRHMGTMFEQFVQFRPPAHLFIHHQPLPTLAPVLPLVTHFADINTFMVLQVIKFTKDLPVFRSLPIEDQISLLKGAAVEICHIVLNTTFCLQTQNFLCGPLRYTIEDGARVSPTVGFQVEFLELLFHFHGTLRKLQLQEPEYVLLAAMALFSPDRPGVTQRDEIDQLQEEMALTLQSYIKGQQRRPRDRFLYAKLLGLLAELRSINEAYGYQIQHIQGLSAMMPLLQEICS

Structure (SMILES)	outcome
CCCSC(=O)N(CCC)CCC	inactive
c1ccc2c(c1)-c1cccc3cccc-2c13	inactive
Cc1cc(N=Nc2ccccc2C)ccc1N	inactive
CC(C)(C)OOC(C)(C)CCC(C)(C)OOC(C)(C)C	inactive
Nc1ccc(N=Nc2ccccc2)cc1	inactive

Biological target: human Peripheral-type Benzodiazepine Receptor (PBR), TSPO (gene 706) (UniProt P30536)
Assay: NVS_MP_hPBR: NovaScreen (NVS) Membrane Protein Assay for human Peripheral-type Benzodiazepine Receptor (PBR) (AID 2283331);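 note: hits reduce radioligand binding relative to DMSO baseline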
In short: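 Human colonic cell membranes were incubated with test chemical for 1 hour; radioligand binding was measured by filter-based scintillation counting. Primary screen ran in duplicate at 25 uM, with actives followed in concentration series; loss of signal versus DMSO baseline.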

Chain of human Peripheral-type Benzodiazepine Receptor (PBR), TSPO (gene 706) (P30536 whole entry, looked up): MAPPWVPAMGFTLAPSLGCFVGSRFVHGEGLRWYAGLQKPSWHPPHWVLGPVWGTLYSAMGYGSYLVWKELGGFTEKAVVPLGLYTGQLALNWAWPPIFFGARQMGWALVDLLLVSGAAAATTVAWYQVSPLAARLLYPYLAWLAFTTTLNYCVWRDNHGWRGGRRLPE

Structure (SMILES)	AC50	outcome
Cc1ccc(N=C=O)cc1N=C=O	4.24 µM (active)	–
CC(C)COC(=O)c1ccccc1C(=O)OCC(C)C	–	inactive
CN(C)c1ccc(C(=O)c2ccc(N(C)C)cc2)cc1	10.2 µM (active)	–
Cc1cc(N=Nc2ccccc2C)ccc1N	36.2 µM (active)	–
O=C(Nc1ccccc1)c1ccccc1I	1.46 µM (active)	–

Biological target: rat Peripheral-type Benzodiazepine Receptor (PBR), Tspo (gene 24230) (UniProt P16257)
Assay: NVS_MP_rPBR: NovaScreen (NVS) Membrane Protein Assay for rat Peripheral-type Benzodiazepine Receptor (PBR) (AID 2283335)
In short: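 Rat kidney membranes; radioligand binding with displacement, filter-based scintillation counting, 1 h incubation. Primary screen in duplicate at 25 uM, actives followed in concentration series; loss of binding vs DMSO.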

Chain of rat Peripheral-type Benzodiazepine Receptor (PBR), Tspo (gene 24230) (P16257 whole entry, looked up): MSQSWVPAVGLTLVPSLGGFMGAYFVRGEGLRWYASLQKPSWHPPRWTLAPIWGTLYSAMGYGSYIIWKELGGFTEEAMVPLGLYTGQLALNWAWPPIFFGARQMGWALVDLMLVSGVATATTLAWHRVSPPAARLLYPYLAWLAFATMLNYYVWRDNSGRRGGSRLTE

Structure (SMILES)	outcome	AC50
CC(C)COC(=O)c1ccccc1C(=O)OCC(C)C	inactive	–
CN(C)c1ccc(C(=O)c2ccc(N(C)C)cc2)cc1	inactive	–
CCCCOC(=O)c1ccccc1C(=O)OCc1ccccc1	inactive	–
Cc1cc(N=Nc2ccccc2C)ccc1N	–	14 µM (active)
O=C(Nc1ccccc1)c1ccccc1I	–	1.61 µM (active)
Nc1ccc(N=Nc2ccccc2)cc1	–	11 µM (active)

Biological target: bovine Gamma-Aminobutyric Acid Type A Receptor Agonist (GABAR Agonist), GABRA1 (gene 780973) (UniProt P08219)
Assay: NVS_LGIC_bGABAR_Agonist: NovaScreen (NVS) Ligand-Gated Ion Channel Assay for bovine Gamma-Aminobutyric Acid Type A Receptor Agonist (GABAR Agonist) (AID 2283338)
In short: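 Radioligand binding to bovine cerebellar membranes in agonist format, read by filter-based scintillation counting after 1 h. Primary screen in duplicate at 25 uM, with actives followed in concentration series. Gain of signal versus DMSO.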

Chain of bovine Gamma-Aminobutyric Acid Type A Receptor Agonist (GABAR Agonist), GABRA1 (gene 780973) (P08219 whole entry, looked up): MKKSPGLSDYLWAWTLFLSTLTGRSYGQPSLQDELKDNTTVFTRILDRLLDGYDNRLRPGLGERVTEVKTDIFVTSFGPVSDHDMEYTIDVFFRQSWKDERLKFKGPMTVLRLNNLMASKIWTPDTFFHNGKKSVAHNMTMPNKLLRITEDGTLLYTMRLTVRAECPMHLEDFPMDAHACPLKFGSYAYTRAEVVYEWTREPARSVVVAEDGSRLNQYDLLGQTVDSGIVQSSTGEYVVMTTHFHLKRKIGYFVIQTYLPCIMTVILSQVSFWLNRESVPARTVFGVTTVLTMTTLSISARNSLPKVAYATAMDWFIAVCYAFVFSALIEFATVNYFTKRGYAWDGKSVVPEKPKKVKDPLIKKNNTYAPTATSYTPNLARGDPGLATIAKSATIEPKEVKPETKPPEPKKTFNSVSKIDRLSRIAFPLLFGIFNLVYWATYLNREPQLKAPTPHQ

Structure (SMILES)	outcome
CCC12COCN1COC2	inactive
C=CCc1ccc2c(c1)OCO2	inactive
CCCCOC(=O)c1ccccc1C(=O)OCc1ccccc1	inactive
CN(C)C(=O)Nc1ccc(Cl)cc1	inactive
